# Screening results deposited in PubChem BioAssay by National Center for Advancing Translational Sciences (NCATS).
# The list is not random: actives were taken first. Their share in the collection is about 4.7%.
# TRHR agonist: agonists of human TRH receptor | P34981 | TRHR cells, calcium flux fluo-8, FDSS agonist mode | activation, % at 2 µM | hit rate 0.18% among 360,000 | AID 493084
# Target sequence (P34981 whole entry, looked up): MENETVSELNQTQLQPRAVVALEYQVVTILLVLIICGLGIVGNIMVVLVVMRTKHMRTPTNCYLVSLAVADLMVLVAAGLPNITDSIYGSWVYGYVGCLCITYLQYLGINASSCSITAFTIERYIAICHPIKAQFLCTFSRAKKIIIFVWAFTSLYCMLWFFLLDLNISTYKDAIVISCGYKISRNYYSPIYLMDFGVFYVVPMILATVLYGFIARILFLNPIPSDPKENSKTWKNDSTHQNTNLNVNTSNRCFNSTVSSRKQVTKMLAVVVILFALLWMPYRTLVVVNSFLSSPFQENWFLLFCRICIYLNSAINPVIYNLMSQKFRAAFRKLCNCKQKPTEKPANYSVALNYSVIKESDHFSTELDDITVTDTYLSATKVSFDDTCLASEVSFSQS
#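 Read-out: compound-evoked intracellular calcium rise in TRHR cells, fluo-8 dye, kinetic FDSS fluorescence at 1 s/cycle following a 10-cycle baseline. Cells cultured overnight before dye loading (30 min–1.5 h, RT).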
# D1 ag: agonists of human D1 dopamine receptor | P21728 | HEK293 T-REx D1 cells, calcium flux, agonist mode | activation, % at 2 µM | hit rate 1% among 360,000 | AID 504660
#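 Inducible HEK293 T-REx D1 cells, force-coupled to calcium signalling, were plated at 4000 cells/well with tetracycline and held overnight at 30 C. After no-wash calcium dye loading, compound-evoked calcium rise over 180 s flagged agonists.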
# D1 PAM: enhances dopamine response at the human D1 receptor | P21728 | HEK293 TREx D1 cells, calcium flux, dopamine EC20 potentiation | potentiation, % at 10 µM | hit rate 0.036% among 360,000 | AID 504651; in the data active means potentiation above about 30%
# D1 antag: human D1 dopamine receptor antagonism | P21728 | activity change, negative = inhibition, % at 10 µM | hit rate 3.2% among 360,000 | HEK293 TREx D1 cells, calcium flux, dopamine EC80; hits give low values; in the data active means activity change below about -30%
#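 HEK293 T-REx cells expressing inducible, force-coupled D1 receptor; no-wash Ca dye, 30–90 min RT. Cmpd → 180 s read at 1 Hz → EC80 DA → 180 s read.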
# TRHR PAM: TRH receptor (human) allosteric enhancement; TRHR cells, fluo-8 calcium fluorescence, EC20 TRH enhancement; enhancement, % at 2 µM; hit rate 0.66% among 360,000; AID 493056; in the data active means enhancement above about 30%
#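 TRHR-expressing cells loaded with fluo-8 calcium dye were read kinetically (ex 480/em 530) during compound addition, then stimulated with an EC20 of TRH (10 nM final). Enhancement of the Gq-mediated intracellular calcium response was scored.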
# A number is an active result; - = inactive; . = no result given; ! = not confirmed by another sample. Unless noted, no stated cut-off is given here; in the data, active means activation above about 30%; inactive means the rest.
SMILES,TRHR agonist,D1 ag,D1 PAM,D1 antag,TRHR PAM
CCOc1ccc(/C=C/c2nc3ccccc3n2S(=O)(=O)c2ccc(Br)cc2)cc1,-,-,-,-,-
CCCOc1ccc(/C(O)=C2/C(=O)C(=O)N(CCCOC)C2c2ccncc2)cc1 (stereo unspecified),-,-,-,-,-
O=[S+]([O-])(c1ccc2c(c1)OCCO2)N1CCN([S+](=O)([O-])c2c(F)cc(F)cc2Br)CC1,-,-,-,-,-
CCc1c(C)nc(N2CCN(c3ccc(F)cc3)CC2)[nH]c1=O,-,-,-,-,-
N#C/C(=C/c1ccncc1)c1nc2ccccc2s1,-,100.9,-,-,-
COC(=O)c1cn(Cc2ccc(C(F)(F)F)cc2)cc(F)c1=O,-,-,-,-30.9,-
O=C(CSc1nc2ccccc2o1)Nc1ccc(N2CCOCC2)cc1,-,-,-,-44,-
Cc1ccc(NC(=S)N/N=C/c2ccc([N+](=O)[O-])s2)cc1,-,31.3,-,-,-
CC1CCCC(NC(=O)CN2CCN(S(=O)(=O)c3ccc(Br)s3)CC2)C1C (stereo unspecified),-,-,-,-,-
CCC(=O)Nc1cccc(NC(=O)c2ccccc2Cl)c1,-,-,-,-,-
CCN(CC)CCCNc1cc(C(F)(F)F)c(C#N)c2nc3ccccc3n12,-,46,-,-,-
CCCC(=O)N1CCN(c2ccc(NC(=O)c3cc4ccccc4o3)cc2Cl)CC1,-,-,-,-47,-
O=C1CN(C(=O)Cc2ccccc2)C(c2ccc(F)cc2)c2cc(Br)ccc2N1 (stereo unspecified),-,-,-,-48,-
O=C1c2cccc3c(N4CCCCC4)ccc(c23)C(=O)N1c1ccc(O)cc1,134,359,-,-,-
COc1ccc(/C=C(/C#N)C(=O)Nc2ccc(C)cc2C)cc1C(=O)O,-,-,-,-35,-
O=C1c2ccccc2C(=O)N1Cc1ccco1,-,-,-,-,-
O=C(NCc1nc(-c2ccc(C(F)(F)F)cc2)no1)c1cccs1,-,-,-,-34,-
CC1CCN(S(=O)(=O)c2ccc3c(ccn3CC(=O)NCc3ccc(N(C)C)cc3)c2)CC1,-,-,-,-,-
COc1ccccc1N1CCN(c2nc3ccc(C)cc3n3nnnc23)CC1,-,-,-,-30,-
CC(C)c1csc(CN2CCC(CCC(=O)NCC3CCCO3)CC2)n1 (stereo unspecified),-,-,-,-,-
CCOC(=O)CCn1nc(-c2ccc(C)cc2)c2ccccc2c1=O,-,-,-,-49.1!,-
COc1ccc(NS(=O)(=O)c2cc3c(cc2C)NC(=O)CO3)c(OC)c1,-,-,-,-57.8!,-
COc1ccc(-n2c(C)c(C(C)=O)c3cc(OC(=O)c4ccc(C)cc4)ccc32)cc1,-,-,-,-,-
COc1cccc(NC(=O)CSc2nc(C)c(Cc3ccccc3)c(=O)[nH]2)c1,-,-,-,-72.8,-
Cc1cc(C(=O)Nc2ccc(C)c(S(=O)(=O)N3CCOCC3)c2)c(C)o1,-,-,-,-,-
SMILES,TRHR agonist,D1 ag,D1 PAM,D1 antag,TRHR PAM
O=C(CCN1CCN(c2ccccc2)CC1)N/N=C/c1ccc([N+](=O)[O-])o1,-,-,-,-43.4,-
CC(=O)N1c2ccc(S(=O)(=O)NCc3ccc(Cl)cc3)cc2CC1C (stereo unspecified),-,-,-,-32,-
CN1CCN(CC#CC(C)(O)C2CC3C=CC2C3)CC1 (stereo unspecified),-,-,-,-74,-
CCCOc1ccc(C(=O)Nc2ccc(Cl)cn2)cc1,-,-,-,-50,-
Cc1c(C(=O)N2CCCCCC2)c(S(=O)(=O)Nc2ccc(OC(F)(F)F)cc2)c(C)n1C,-,-,-,-,-
CCc1ccc(NC(=O)c2ccc3[nH]c(C)c(C)c3c2)cc1,-,-,-,-,-
O=C(COc1cccc2c1CCN(Cc1ccccc1F)C2=O)N1CCCCC1,-,-,-,-,-
Cc1cccnc1NC(=O)CNC(=O)COc1ccccc1,-,-,-,-,33.1
CCCCNC(=O)CCCCC(=O)N/N=C/c1cccc(Cl)c1,-,-,-,-,31
c1ccc(-n2nnnc2-n2ccnc2)cc1,-,-,-,-97,-
O=C(Cc1cc(=O)[nH][nH]1)N/N=C/C(Cl)=C/c1ccccc1,-,31!,-,-,-
Cc1ccc(NC(=S)NC2CC3CCCC(C2)N3Cc2ccco2)cc1 (stereo unspecified),-,41.2,-,-65.4,-
COc1ccc(N(CC(=O)Nc2ccc(C)c(C)c2)S(=O)(=O)c2c(C)noc2C)cc1,-,-,-,-42,-
CNC(=O)Nc1cccc(C(F)(F)F)c1,-,-,-,-,-
CC/C(=N\Nc1ccc([N+](=O)[O-])cc1[N+](=O)[O-])c1ccc(O)cc1,-,-,-,-34.1,-
S=C(N/N=C/c1ccc(Cl)cc1)N1CCOCC1,-,-,-,-37,-
CCOC(=O)C1CSC(CC(=O)Nc2ccc(OC(F)(F)F)cc2)C(=O)N1 (stereo unspecified),-,-,-,-32.4,-
CCN(CC)S(=O)(=O)c1cccc(C(=O)N/N=C2\CC(=O)CC(C)(C)C2)c1,-,-,-,-,-
CC(C)Oc1ccc(CNC(=O)c2ccc3nc(SCc4ccc(F)cc4)n(C)c3c2)cc1,-,-,-,-,-
CN(C)CCCN(C(=O)c1cccc(N2C(=O)CCC2=O)c1)c1nc2cc3c(cc2s1)OCO3,-,-,-,-,32.2
Cc1nc(SCC(=O)Nc2ccccc2C)cc(-c2ccccc2)n1,-,-,-,-,-
CCN(C(=O)CSc1nc(-c2ccc(C(C)C)cc2)no1)c1ccccc1,-,-,-,-,-
CC(C)/C=C/C(=O)N1CCCC(N2CCN(c3ccccc3F)CC2)C1 (stereo unspecified),-,-,-,-45.9,-
Cc1cc(Cl)c(OCCOCCN2CCN(C)CC2)c(Br)c1,-,-,-,-,-
CC(C)(C)C1CCc2c(sc3nc(-c4cc5cc(Br)ccc5oc4=O)[nH]c(=O)c23)C1 (stereo unspecified),-,-,-,-,-
CCCC(C(=O)Nc1ccncc1)c1ccccc1 (stereo unspecified),-,-,-,-39.8,-
CN(CCOc1ccccc1)C(=O)C1CCN(C(=O)c2ccc(Cl)cc2)CC1,-,-,-,-,-
